Holding throughout (set-up): scale not given: direction of the effect not stated beside the values
Assay [1] deals with Protein translocase subunit SecA (Escherichia coli (strain K12)) (UniProt P10408). As to the kind of experiment: Assay to Identify E. coli SecA ATPase Inhibitors. The class given is functional. The settings on record: 30 µM.
Assay [2] has as its target T1, Ubiquitin-activating enzyme e1, putative (Leishmania donovani (strain BPK282A1)) (UniProt E9BSI1).
T1 sequence (whole entry): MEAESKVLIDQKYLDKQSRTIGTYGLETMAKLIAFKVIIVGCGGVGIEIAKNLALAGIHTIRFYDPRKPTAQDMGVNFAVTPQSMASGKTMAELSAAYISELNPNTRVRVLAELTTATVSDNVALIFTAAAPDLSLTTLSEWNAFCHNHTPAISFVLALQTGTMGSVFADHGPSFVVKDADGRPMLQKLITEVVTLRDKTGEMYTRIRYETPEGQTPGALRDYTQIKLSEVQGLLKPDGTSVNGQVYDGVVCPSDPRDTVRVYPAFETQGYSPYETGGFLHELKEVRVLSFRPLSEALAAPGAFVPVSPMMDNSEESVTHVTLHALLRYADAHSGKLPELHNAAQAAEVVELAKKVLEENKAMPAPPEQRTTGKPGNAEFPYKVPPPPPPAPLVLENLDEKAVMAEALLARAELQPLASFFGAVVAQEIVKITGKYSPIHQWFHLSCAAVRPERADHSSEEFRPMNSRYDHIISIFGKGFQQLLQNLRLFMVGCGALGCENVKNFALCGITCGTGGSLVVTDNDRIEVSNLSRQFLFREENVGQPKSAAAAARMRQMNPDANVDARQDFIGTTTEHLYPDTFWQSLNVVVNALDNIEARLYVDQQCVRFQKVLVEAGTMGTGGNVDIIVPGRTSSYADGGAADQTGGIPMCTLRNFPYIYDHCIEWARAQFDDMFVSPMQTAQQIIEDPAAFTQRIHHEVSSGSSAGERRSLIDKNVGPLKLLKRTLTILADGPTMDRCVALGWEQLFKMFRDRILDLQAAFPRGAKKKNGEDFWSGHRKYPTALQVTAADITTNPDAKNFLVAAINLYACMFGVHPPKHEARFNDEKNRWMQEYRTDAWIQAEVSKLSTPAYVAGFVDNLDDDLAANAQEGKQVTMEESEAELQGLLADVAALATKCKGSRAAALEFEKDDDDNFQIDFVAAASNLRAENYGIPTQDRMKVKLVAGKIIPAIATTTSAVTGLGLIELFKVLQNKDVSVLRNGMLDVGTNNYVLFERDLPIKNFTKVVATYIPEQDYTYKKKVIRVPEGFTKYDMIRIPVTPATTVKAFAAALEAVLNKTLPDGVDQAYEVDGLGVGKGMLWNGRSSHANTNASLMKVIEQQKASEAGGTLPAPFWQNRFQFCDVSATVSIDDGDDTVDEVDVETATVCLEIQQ
As to the kind of experiment: Leishmania donovani Ubiquitin Activating Enzyme (LdE1). Type of assay: functional. The settings on record: 30 µM.

Assay [3] has as its target AMP-activated protein kinase, AMPK (Homo sapiens) (UniProt P54646+O43741+P54619+Q9UGJ0+Q9Y478+Q13131+Q9UGI9). As to the kind of experiment: AMP-dependent Kinase enzyme assay. An in vitro enzyme assay that detects ADP turnover that is directly proportional to AMPK activity. This uses naive AMPK that is activated during the assay with MK-8722. Type of assay: functional. The settings on record: 30 µM.

In assay [4] the target is Sialic acid-binding Ig-like lectin 9 (Homo sapiens) (UniProt Q9Y336). Briefly: Hs-Siglec9 ALPHAscreen SOP 20170721. The settings on record: 10 µM.
In a further assay the test system is Trypanosoma cruzi. As to the kind of experiment: Trypanosoma cruzi phosphomannomutase and mannose-1-phosphate guanylyltransferase assay. The class given is functional. As to conditions: 10 µM.
Assay [5] deals with T2, Arginase-2, mitochondrial (Homo sapiens) (UniProt P78540).
T2 sequence (whole entry): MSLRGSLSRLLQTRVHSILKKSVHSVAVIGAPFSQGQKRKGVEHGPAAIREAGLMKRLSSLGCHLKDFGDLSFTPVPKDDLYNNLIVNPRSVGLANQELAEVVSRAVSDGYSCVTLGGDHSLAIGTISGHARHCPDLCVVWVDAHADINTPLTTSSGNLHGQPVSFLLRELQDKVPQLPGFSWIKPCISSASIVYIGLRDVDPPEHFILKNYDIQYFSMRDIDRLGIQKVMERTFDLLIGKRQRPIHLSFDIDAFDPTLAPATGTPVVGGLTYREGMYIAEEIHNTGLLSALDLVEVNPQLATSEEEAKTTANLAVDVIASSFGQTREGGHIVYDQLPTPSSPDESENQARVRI
As to the kind of experiment: in vitro enzyme assay to detect the production of urea directly proportional to the activity of Arginase II. Further: in the data most compounds retested in dose-response had high values. The class given is functional. The settings on record: 33.3 µM.

Assay [6] has as its target T3, Proteasome subunit beta (Trypanosoma cruzi) (UniProt O96673).
T3 sequence (whole entry): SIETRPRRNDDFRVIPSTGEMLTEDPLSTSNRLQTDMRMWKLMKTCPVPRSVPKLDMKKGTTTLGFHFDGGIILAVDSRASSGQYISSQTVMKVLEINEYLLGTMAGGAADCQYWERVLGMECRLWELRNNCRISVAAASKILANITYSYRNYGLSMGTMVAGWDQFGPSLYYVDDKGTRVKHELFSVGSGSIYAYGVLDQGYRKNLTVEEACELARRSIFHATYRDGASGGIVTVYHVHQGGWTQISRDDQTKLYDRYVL
Briefly: Trypanosoma cruzi proteasome chymotrypsin-like activity (TcProtChymo) assay. Further: in the data most compounds retested in dose-response had high values. The class given is functional. The settings on record: 9.37 µM.

For the next assay, the species on record is Homo sapiens. Briefly: To identify inhibition of the IFN signalling (Jak-Stat) pathway via expression of an eGFP reporter gene under the control of an IFN-stimulated response element (ISRE) containing MxA promoter. Type of assay: functional. As to conditions: 30 µM. In general terms: Reporter assays use an easily measured gene product as a stand-in for the process of interest.

Assay [7] deals with T4, Tyrosyl-tRNA synthetase, putative (Trypanosoma cruzi (strain CL Brener)) (UniProt Q4DSP6).
T4 sequence (whole entry): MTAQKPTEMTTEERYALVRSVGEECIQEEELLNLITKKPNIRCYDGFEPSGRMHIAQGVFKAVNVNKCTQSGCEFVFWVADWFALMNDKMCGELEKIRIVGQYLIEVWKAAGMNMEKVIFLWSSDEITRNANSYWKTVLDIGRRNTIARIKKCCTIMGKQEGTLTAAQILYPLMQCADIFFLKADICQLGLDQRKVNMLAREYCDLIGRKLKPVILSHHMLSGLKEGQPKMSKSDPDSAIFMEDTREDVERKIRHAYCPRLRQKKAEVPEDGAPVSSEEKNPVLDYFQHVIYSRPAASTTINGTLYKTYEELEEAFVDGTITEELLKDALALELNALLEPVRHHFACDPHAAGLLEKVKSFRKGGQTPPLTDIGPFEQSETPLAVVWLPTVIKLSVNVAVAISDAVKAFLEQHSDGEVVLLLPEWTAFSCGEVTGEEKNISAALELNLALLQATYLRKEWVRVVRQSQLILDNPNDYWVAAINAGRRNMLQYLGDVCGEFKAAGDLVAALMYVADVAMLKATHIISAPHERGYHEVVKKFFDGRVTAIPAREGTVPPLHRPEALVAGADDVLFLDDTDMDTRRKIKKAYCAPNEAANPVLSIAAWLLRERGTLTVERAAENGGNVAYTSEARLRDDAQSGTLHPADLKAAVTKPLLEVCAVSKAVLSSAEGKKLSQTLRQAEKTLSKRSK
Briefly: Trypanosoma cruzi tyrosyl tRNA synthetase (TcYRS) _High Tyrosine SOP. Further: in the data most compounds retested in dose-response had high values. Type of assay: functional. As to conditions: 30 µM.

Assay [8] has as its target T4, Tyrosyl-tRNA synthetase, putative (Trypanosoma cruzi (strain CL Brener)). As to the kind of experiment: Trypanosoma cruzi tyrosyl tRNA synthetase (TcYRS) SOP. Type of assay: functional. The settings on record: 30 µM.
Assay [9] has as its target Chromo domain-containing protein 1 (Saccharomyces cerevisiae (strain ATCC 204508 / S288c) (Baker's yeast)) (UniProt P32657). Briefly: ScCHD-1 Enzyme Inhibition Assay. Further: in the data most compounds retested in dose-response had high values. The settings on record: 30 µM. The class given is functional.

SMILES strings stand for the structures. For some of these results: Measured potencies and affinities stand elsewhere.

Sequence of Sialic acid-binding Ig-like lectin 9 (Homo sapiens) (Q9Y336 whole entry): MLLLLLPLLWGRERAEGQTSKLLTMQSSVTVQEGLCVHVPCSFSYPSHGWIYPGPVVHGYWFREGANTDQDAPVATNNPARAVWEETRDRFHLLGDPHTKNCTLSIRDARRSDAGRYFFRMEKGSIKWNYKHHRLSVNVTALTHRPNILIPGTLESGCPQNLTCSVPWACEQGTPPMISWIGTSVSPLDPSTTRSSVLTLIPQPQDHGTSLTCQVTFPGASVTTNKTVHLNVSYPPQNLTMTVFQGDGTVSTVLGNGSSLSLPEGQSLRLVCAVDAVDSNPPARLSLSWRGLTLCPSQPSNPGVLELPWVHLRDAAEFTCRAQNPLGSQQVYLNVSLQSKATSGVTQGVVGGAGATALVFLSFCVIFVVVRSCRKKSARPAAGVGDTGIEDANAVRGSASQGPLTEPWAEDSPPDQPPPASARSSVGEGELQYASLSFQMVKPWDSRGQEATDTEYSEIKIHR
Sequence of Chromo domain-containing protein 1 (Saccharomyces cerevisiae (strain ATCC 204508 / S288c) (Baker's yeast)) (P32657 whole entry, the tested form may be a part): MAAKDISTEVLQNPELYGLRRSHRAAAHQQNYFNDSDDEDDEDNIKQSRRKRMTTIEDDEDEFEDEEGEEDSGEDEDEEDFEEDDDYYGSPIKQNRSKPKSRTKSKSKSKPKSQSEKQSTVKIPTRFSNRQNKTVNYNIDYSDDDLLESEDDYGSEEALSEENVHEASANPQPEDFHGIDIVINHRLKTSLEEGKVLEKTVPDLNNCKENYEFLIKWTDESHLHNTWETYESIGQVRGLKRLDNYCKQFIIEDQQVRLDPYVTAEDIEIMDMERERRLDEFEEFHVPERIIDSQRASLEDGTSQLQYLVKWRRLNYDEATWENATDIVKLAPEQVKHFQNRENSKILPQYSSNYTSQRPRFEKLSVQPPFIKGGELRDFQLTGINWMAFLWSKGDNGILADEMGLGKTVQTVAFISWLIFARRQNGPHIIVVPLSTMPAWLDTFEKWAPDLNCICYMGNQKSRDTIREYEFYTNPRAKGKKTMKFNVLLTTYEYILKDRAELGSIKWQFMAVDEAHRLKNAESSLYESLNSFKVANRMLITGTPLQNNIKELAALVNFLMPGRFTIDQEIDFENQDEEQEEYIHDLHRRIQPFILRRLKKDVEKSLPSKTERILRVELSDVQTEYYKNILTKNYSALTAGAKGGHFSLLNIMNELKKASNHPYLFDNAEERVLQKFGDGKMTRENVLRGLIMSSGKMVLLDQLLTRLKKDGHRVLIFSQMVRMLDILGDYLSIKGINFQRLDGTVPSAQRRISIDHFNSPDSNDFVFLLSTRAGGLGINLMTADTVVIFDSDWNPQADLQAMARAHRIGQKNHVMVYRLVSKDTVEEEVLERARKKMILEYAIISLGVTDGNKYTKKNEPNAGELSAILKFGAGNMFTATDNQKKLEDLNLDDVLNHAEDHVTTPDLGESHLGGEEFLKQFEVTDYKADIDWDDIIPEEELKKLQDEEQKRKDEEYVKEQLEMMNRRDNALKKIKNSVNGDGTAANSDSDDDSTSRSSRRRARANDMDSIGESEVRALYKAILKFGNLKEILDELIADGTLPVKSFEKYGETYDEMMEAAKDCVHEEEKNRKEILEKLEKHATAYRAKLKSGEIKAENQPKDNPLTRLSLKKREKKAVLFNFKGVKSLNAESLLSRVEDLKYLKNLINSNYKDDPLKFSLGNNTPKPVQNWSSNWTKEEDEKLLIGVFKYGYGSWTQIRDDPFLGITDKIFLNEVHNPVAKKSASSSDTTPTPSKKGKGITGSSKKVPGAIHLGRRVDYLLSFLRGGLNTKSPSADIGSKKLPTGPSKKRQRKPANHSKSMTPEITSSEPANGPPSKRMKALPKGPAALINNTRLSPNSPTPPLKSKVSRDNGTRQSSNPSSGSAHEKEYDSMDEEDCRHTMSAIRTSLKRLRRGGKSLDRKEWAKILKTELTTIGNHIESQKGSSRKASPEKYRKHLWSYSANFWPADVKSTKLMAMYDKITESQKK
Sequence of Protein translocase subunit SecA (Escherichia coli (strain K12)) (P10408 whole entry): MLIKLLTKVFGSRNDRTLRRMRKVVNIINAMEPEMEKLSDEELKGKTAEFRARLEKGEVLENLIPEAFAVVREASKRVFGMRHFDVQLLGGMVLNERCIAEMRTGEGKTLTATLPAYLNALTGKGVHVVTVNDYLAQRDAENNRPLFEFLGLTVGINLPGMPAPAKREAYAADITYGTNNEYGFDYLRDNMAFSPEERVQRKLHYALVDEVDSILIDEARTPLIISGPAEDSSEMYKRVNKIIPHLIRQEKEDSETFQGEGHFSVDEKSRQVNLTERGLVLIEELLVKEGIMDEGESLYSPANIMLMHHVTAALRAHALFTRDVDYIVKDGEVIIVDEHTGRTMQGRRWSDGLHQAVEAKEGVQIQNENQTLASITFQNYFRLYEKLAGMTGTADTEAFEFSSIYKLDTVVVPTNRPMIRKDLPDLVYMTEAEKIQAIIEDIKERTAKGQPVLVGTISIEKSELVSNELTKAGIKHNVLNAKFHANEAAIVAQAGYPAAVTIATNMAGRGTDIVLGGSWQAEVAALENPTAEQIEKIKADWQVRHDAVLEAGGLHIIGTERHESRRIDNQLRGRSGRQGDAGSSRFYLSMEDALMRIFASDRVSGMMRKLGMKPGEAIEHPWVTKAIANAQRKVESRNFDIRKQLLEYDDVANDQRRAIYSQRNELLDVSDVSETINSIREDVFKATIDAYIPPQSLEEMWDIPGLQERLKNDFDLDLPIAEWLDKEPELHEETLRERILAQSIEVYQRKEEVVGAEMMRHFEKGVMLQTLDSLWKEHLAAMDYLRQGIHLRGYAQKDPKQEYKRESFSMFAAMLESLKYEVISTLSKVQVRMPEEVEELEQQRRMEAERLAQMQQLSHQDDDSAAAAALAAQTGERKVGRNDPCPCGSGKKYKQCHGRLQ

Regarding `CCOCCN1CCn2c(C)nnc2C1`, the Percent Effect was 2.73% in assay [1]; 19% in assay [2]; 2.63% in assay [3]; -1.98% in assay [4]; -5.03% with Trypanosoma cruzi; -3.23% in assay [5]. Further, the Percent Effect in assay [6] is 13.9%; in the assay listed under Homo sapiens, 11.9%; in assay [7], 4.17%; in [8], 12.7%; in assay [9] it was -27.4%.
Turning to `CS(=O)(=O)NCc1nnc2n1CCN(Cc1cccs1)C2`, the Percent Effect in [1] was -3.62%; in [2], 2.7%; in [3], 7.63%; in assay [4], -1.91%; with Trypanosoma cruzi, 0.684%; in assay [5], -3.5%. The Percent Effect in assay [6] was determined as 13.5%; in the assay listed under Homo sapiens it was 6.95%; in [7], 5.41%; in assay [8], 12.8%; in [9] it was 3.73%.
On to `O=C(CN1CCC(c2ccnn2CCO)CC1)NCC1CC1`, for which the Percent Effect is -2.3% in assay [1]; 17.7% in assay [2]; -5.47% in [3]; 0.194% in assay [4]; 2.36% in the assay on Trypanosoma cruzi; 0.76% in assay [5]. The Percent Effect is 6.96% in assay [6]; -2.19% in the assay filed under Homo sapiens; 8.37% in [7]; 29.1% in [8]; -5.59% in assay [9].
In the case of `COc1ccc(C2Nc3cc(Cl)ccc3C3=NCCN32)cc1OC` (stereo unspecified), the Percent Effect is -5.72% in assay [1]; 2.67% in [2]; 2.8% in assay [3]; 3.39% in [4]; 3.54% with Trypanosoma cruzi; -5.83% in assay [5]. The Percent Effect in assay [6] is 13.1%; in the assay filed under Homo sapiens, 8.26%; in assay [7], 4.25%; in [8] it was 8.97%; in assay [9], -11.7%.
Take `Cc1nn(C)c2c(NCCCn3cccn3)ncnc12`: the Percent Effect in assay [1] is -1.47%; in assay [2] it was 9.33%; in assay [3], 2.34%; in assay [4], -1.8%; in the assay with Trypanosoma cruzi, 3.34%; in [5], -3.35%. Also, the Percent Effect in [6] is 21.6%; in the assay filed under Homo sapiens, -12.4%; in assay [7], 2.12%; in [8] it was 15.4%; in assay [9], -7.78%.
Take `Cc1nn(C)c(C)c1NC(=O)CCn1ncc2c(C)cccc21`: the Percent Effect in assay [1] is -5.82%; in assay [2], 7.79%; in assay [3] it was 1.49%; in assay [4] it was 9.37%; in the assay on Trypanosoma cruzi, 2.85%; in assay [5], 9.65%. In addition, the Percent Effect in [6] came to 13.3%; in the assay filed under Homo sapiens, 5.45%; in assay [7] it was 6.45%; in assay [8], 13.6%; in assay [9], 41.5%.
With `CCn1cc(Br)c(C(=O)NCc2cnn(C)c2)n1`, the Percent Effect in [1] is -1.67%; in assay [2], 13%; in [3], -0.504%; in assay [4], 11.9%; in the assay with Trypanosoma cruzi it was 6.79%; in assay [5], -6.9%. The Percent Effect in assay [6] is 13%; in the assay listed under Homo sapiens it was 1.3%; in [7] it was 8.6%; in assay [8], 21%; in assay [9], 18.8%.
On to `c1cnnc(N2CCCC(NCc3ccc(-n4ccnc4)cc3)C2)c1` (stereo unspecified), for which the Percent Effect was -1.81% in assay [1]; 2.6% in [2]; 5.74% in assay [3]; 12% in assay [4]; -0.49% in the assay with Trypanosoma cruzi; 1.9% in assay [5]. Besides, the Percent Effect in [6] is 8.33%; in the assay listed under Homo sapiens, 3.55%; in assay [7], 0.952%; in assay [8], 0%; in assay [9], -13.3%.
With `Cc1cc(C2CCCN(CCCS(=O)(=O)c3ccccc3)C2)n[nH]1` (stereo unspecified), the Percent Effect in [1] was -0.801%; in assay [2], 15.2%; in [3], -4.79%; in [4], -8.5%; in the assay with Trypanosoma cruzi it was -3.87%; in assay [5] it was 6.46%. In addition, the Percent Effect in assay [6] was 4.34%; in the assay filed under Homo sapiens it was 18.4%; in [7], 4.43%; in assay [8], 11.4%; in assay [9], -5.44%.
In the case of `CS(=O)(=O)N1CCC(Oc2cnccn2)CC1`, the Percent Effect is -2.51% in assay [1]; 10.4% in [2]; -2.43% in assay [3]; 6.29% in assay [4]; 2.46% in the assay on Trypanosoma cruzi; 1.94% in assay [5]. Also, the Percent Effect is 14.1% in assay [6]; 7.55% in the assay filed under Homo sapiens; 4.23% in [7]; 11.5% in assay [8]; -8.42% in [9].
For `Cc1cnn(C2CCCN(C(=O)c3cn4cccnc4n3)C2)c1` (stereo unspecified), the Percent Effect is -4.17% in assay [1]; 8.11% in [2]; -11.5% in [3]; 17.1% in assay [4]; 1.04% in the assay on Trypanosoma cruzi; -6.01% in [5]. The Percent Effect is 1.62% in [6]; 7.34% in the assay filed under Homo sapiens; 7.39% in assay [7]; 16.1% in assay [8]; -12.7% in [9].

The values above are taken from ChEMBL document CHEMBL3988442, “University of Dundee, Small-Polar-MMV Screening Library” (2021).
